# In PubChem BioAssay AID687001 (Broad Institute, 2013):
# Potency and affinity values are given separately. Values without a mark were called inactive.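 How the source made its calls: active means signal-lowering compounds whose fitted half-maximal concentration is at or below twice the top tested dose in every run; inconclusive means runs disagree, flat 30 to 70% inhibition, or poor curve fit; inactive means the rest.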
# Target: Protein S100-A4 (Homo sapiens) (UniProt P26447)
# Assay: human S100A4 peptide interaction inhibition curves – biochemical, fluorescence polarization, cherry-picked hits, dose response (AID 687001);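 further: 0% = DMSO neutral control wells and -100% = TFP positive control wells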
# Settings: FP, S100A4/TAMRA-myosin IIA peptide binding; series mostly up to 11 µM; activity change, negative = inhibition: at the top concentration
# Chain of Protein S100-A4 (Homo sapiens) (P26447 whole entry, looked up): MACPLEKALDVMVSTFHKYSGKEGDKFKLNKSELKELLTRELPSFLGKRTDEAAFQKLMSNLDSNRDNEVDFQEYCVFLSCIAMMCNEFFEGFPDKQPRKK
row,Compound,"activity change, negative = inhibition"
1,COc1cc(S(=O)(=O)Nc2ccc(C)cc2)ccc1N=Cc1c(C)c(C#N)c(=O)n(C)c1O,28.3%
2,COc1cccc(NC(=O)N(C)C[C@H]2Oc3cc(C#CC4(O)CCCC4)ccc3S(=O)(=O)N([C@H](C)CO)C[C@H]2C)c1,-1.32%
3,O=C(NCC[C@H]1CC[C@H](NS(=O)(=O)c2ccccc2)[C@@H](CO)O1)c1cc(Cl)cc(Cl)c1,5.01%
4,COc1cc2c3nnc(-c4ccc(F)cc4)c-3cn(Cc3ccc(C)cc3)c2cc1OC,-30.6%
5,C=C[C@@H]1c2ccccc2N(S(=O)(=O)c2ccc(C)cc2)[C@H](c2ccccc2C(F)(F)F)C1(C#N)C#N,-0.594%
6,CN(C(=O)c1ccc(Br)o1)C1CCCCC1,1.27%
7,CS(=O)(=O)N(CCc1ccccc1)CC(=O)N1CCCCCC1,-5.34%
8,CN1CCN(S(=O)(=O)c2cccc(C(=O)NC3CCCC3)c2)CC1,-3.62%
9,COc1cccc(CN2CC3(CN(C)C3)c3c([nH]c4cc(OC)ccc34)[C@@H]2CO)c1,7.39%
10,Cc1ccc(N2CCN(C(=O)c3[nH]c(C(F)(F)F)nc3-c3ccccc3)CC2)cc1,-4.62%
11,CCCc1cn(CC[C@@H]2CC[C@H](NS(=O)(=O)c3ccccc3Cl)[C@@H](CO)O2)nn1,5.32%
12,CCC(Sc1nc2ccncc2[nH]1)C(=O)Nc1ccc(C)c(Cl)c1 (stereo not given),-0.285%
13,Cc1ccc(S(=O)(=O)Nc2ccc3c(c2)nc(CCN2CCN(c4ccccn4)CC2)n3C)cc1,1.65%
14,COc1ccc2c(c1OC)C(=O)N1N=C(c3ccc(Cl)cc3)CC21 (stereo not given),0.647%
15,N#Cc1cccc(-c2ccc3c(c2)[C@@H]2[C@@H](CCN2C(=O)c2ccncc2)[C@@H](CO)N3)c1,16.9%
16,C[C@@H]1CN([C@@H](C)CO)C(=O)c2cc(/C=C/c3ccccc3)cnc2O[C@H]1CN(C)S(=O)(=O)c1cccs1,11%
17,CNC[C@@H]1Oc2ccc(NC(=O)Nc3cccc4ccccc34)cc2C(=O)N([C@H](C)CO)C[C@@H]1C,0.263%
18,Cc1noc(C)c1S(=O)(=O)N(C)C[C@@H]1OCCCC[C@H](C)Oc2ccc(NC(=O)C3CCCCC3)cc2C(=O)N([C@H](C)CO)C[C@H]1C,26.9%
19,Cc1noc(C)c1S(=O)(=O)N(C)C[C@H]1OCCCC[C@H](C)Oc2ccc(NS(=O)(=O)c3ccccc3)cc2C(=O)N([C@H](C)CO)C[C@@H]1C,17%
20,CCCN1[C@H](CO)[C@H](c2ccc(C3=CCCCC3)cc2)[C@@H]1CNS(C)(=O)=O,7.85%
21,C[C@H](CO)N1C[C@H](C)[C@@H](CN(C)Cc2ccc(Cl)c(Cl)c2)Oc2c(NS(=O)(=O)c3cccs3)cccc2C1=O,2.58%
22,Cc1ccnc(NC(=O)C(C)N2C(=O)c3ccccc3S2(=O)=O)c1 (stereo not given),-1.79%
23,Cc1ccccc1NC(=O)C1CCN(S(=O)(=O)c2ccc3c(c2)NC(=O)C(C)S3)CC1 (stereo not given),47.4%
24,COCC(=O)N1[C@H](CO)[C@@H](c2ccccc2)C12CN(C(=O)Cc1ccccn1)C2,8.22%
25,CN1c2ccc(-c3ccccc3)cc2[C@@H]2[C@@H](CCN2C(=O)c2cccc(F)c2)[C@@H]1CO,3.83% [at 10 µM]
